26 compounds from PubChem BioAssay (Tox21) can be followed below.

Test [1] can be described thus: Human pregnane X receptor (PXR) small molecule agonists, qHTS cell viability counter screen (AID 1346977). Further: nearly all actives have a fitted effect of over 50% in size. Further: potency means the concentration at half of the fitted maximal effect. Put shortly: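 Tox21 qHTS format; PXR-Luc HepG2, 2,000/well, charcoal-stripped FBS 5%. Cpd exposure 24hr. Read: CellTiter-Fluor fluorescence, multiplexed with luciferase.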
On the technique in general: In qHTS, concentration-response curves come from the screen itself.

The nature of test [2]: Caspase-3/7 induction in HepG2 cells by small molecules, qHTS assay (AID 1346978). Further: nearly all actives have a fitted effect of over 15% in size. Further: potency means the concentration at half of the fitted maximal effect. Put shortly:
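Wild-type HepG2 cells (2,000/well) were settled 5 h at 37 C, 5% CO2, then exposed to compounds in DMSO for 17 h. Caspase-3/7 activity was read by luminescence 30 min after adding Caspase-Glo 3/7 reagent at room temperature.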

The nature of test [3]: Caspase-3/7 induction in CHO-K1 cells by small molecules, qHTS cell viability counter screen (AID 1346979). Further: nearly all actives have a fitted effect of over 35% in size. Further: potency means the concentration at half of the fitted maximal effect. Put shortly:
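CellTiter-Fluor viability check, qHTS format: wild-type CHO-K1, 16hr compound treatment, 1hr reagent incubation, fluorescence read.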

The nature of test [4]: Caspase-3/7 induction in CHO-K1 cells by small molecules, qHTS assay (AID 1346980). Further: nearly all actives have a fitted effect of over 15% in size. Further: potency means the concentration at half of the fitted maximal effect. Put shortly: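 Wild-type cells were seeded at 1,500 per well and settled 5 hr at 37 C, 5% CO2, then exposed to DMSO-dissolved compounds for 17 hr. Caspase-Glo 3/7 reagent was added, and luminescence was read after 30min at room temperature.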
The nature of test [5]: Caspase-3/7 induction in HepG2 cells by small molecules, qHTS cell viability counter screen (AID 1346981). Further: nearly all actives have a fitted effect of over 30% in size. Further: potency means the concentration at half of the fitted maximal effect. Put shortly: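 The parent HepG2 line is plated at 2,000 cells per well and rested 5 hr before compound pinning from DMSO stocks. Following a 16-hr treatment at 37 C, a fluorogenic live-cell substrate (CellTiter-Fluor) reports viability after 1 hr.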
Test [6] deals with Nuclear receptor subfamily 1 group I member 2 (Homo sapiens) (UniProt O75469). In words: Human pregnane X receptor (PXR) small molecule agonists, qHTS assay (AID 1346982). Further: nearly all actives have a fitted effect of over 35% in size. Further: potency means the concentration at half of the fitted maximal effect. Put shortly:
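After plating in 5% charcoal-stripped FBS and a 5 hr rest, PXR-Luc HepG2 cells received compounds in DMSO. Following 24 hr at 37 C, ONE-Glo was added and light output read.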

In test [7] the target is Cytochrome P450 2D6 (Homo sapiens) (UniProt P10635). In words: Cytochrome P450 Family 2 Subfamily D Member 6 (CYP2D6) small molecule antagonists: luciferase reporter qHTS assay (AID 1671196). Further: nearly all actives have a fitted effect of over 50% in size. Further: potency means the concentration at half of the fitted maximal effect. The method in brief: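 Quantitative HTS of Tox21 chemicals against CYP2D6 using a luminescent proluciferin substrate. After NADPH addition, 1 h room-temperature reaction; luminescence recorded 20 min post detection reagent.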
A general note: Reporter assays use an easily measured gene product as a stand-in for the process of interest.

Test [8] has as its target Nuclear receptor subfamily 1 group I member 2 (Rattus norvegicus) (UniProt Q9R1A7). Put plainly: Rat pregnane X receptor (rPXR) activation by small molecules, qHTS assay (AID 1346983). Further: nearly all actives have a fitted effect of over 20% in size. Further: potency means the concentration at half of the fitted maximal effect. The conditions noted are these: rPXR luciferase reporter cells, One-Glo luminescence, 24 h; max activation: stronger effect = higher value. Put shortly:
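Cell-based rPXR luciferase reporter assay, 2,000 cells per well, rested 5hr at 37 C before compound addition in DMSO, then 24 hr at 37 C. One-Glo reagent was added and luminescence read after 30 min at room temperature.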

The target in test [9] is Nuclear receptor subfamily 1 group I member 2 (Homo sapiens) (UniProt O75469). In words: CYP3A4 induction through human pregnane X receptor (PXR) by small molecules, qHTS assay (AID 1346984). Further: nearly all actives have a fitted effect of over 40% in size. Put shortly: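 Human PXR activation is tracked via CYP3A4 promoter-luciferase in DPX-2 (HepG2) cells. Compounds treat cells for 24hr at 37C, and luminescence is read after One-Glo.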

The target is the same in test [10]. In words: Human pregnane X receptor (PXR) activation by small molecules, qHTS assay (AID 1346985). Further: nearly all actives have a fitted effect of over 40% in size. Put shortly:
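DPX-2 cells (HepG2 co-transfected with a PXR response element and a CYP3A4-promoter luciferase construct) were seeded at 2,000 per well, rested 5 hr at 37C, then exposed to DMSO-dissolved compounds for 24 hr. Activation was read as luciferase luminescence.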

Several values for one entry are separate records, joined by “and”; a condition that tells them apart may be missing. Equal entries are not always repeated. Results filed as inconclusive are left out. Some compounds were tested as several samples or in several runs, with calls that do not always agree. Activity calls are given as the source filed them. The call rests on the fitted dose curve; in most records, active means well fitted curve in the direction sought with a large enough effect in the repeat runs; inconclusive means weak or mixed curves; inactive means no such curve, though single readings can be large; an effect the other way counts as inactive or inconclusive.
On the % scale 0 is the no-effect control and ±100 the full control effect.

Sequence of Nuclear receptor subfamily 1 group I member 2 (Homo sapiens) (O75469 whole entry, looked up): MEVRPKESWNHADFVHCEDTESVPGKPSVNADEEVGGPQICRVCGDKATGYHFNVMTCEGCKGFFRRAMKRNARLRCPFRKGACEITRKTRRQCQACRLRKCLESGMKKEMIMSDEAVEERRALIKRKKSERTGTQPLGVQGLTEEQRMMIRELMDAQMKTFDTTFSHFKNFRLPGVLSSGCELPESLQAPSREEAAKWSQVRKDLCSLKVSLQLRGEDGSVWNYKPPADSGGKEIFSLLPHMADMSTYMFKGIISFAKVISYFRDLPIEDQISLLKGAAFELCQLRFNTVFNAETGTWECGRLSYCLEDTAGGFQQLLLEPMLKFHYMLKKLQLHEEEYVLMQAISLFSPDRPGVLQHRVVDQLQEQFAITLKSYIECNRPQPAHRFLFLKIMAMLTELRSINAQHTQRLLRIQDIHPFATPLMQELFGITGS
Sequence of Cytochrome P450 2D6 (Homo sapiens) (P10635 whole entry, looked up): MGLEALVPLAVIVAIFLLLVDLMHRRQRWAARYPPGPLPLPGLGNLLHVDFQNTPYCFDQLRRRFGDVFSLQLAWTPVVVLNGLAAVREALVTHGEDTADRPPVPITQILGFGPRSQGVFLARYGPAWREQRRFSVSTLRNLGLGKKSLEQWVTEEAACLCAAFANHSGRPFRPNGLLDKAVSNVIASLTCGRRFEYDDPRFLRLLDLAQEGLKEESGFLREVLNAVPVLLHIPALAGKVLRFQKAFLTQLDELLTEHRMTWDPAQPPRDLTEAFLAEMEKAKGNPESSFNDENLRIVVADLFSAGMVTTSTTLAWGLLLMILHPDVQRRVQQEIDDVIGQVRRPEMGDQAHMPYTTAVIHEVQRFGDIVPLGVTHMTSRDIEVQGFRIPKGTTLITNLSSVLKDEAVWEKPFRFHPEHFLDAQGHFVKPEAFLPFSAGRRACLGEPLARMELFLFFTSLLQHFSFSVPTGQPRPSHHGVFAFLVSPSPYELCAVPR
Sequence of Nuclear receptor subfamily 1 group I member 2 (Rattus norvegicus) (Q9R1A7 whole entry, looked up): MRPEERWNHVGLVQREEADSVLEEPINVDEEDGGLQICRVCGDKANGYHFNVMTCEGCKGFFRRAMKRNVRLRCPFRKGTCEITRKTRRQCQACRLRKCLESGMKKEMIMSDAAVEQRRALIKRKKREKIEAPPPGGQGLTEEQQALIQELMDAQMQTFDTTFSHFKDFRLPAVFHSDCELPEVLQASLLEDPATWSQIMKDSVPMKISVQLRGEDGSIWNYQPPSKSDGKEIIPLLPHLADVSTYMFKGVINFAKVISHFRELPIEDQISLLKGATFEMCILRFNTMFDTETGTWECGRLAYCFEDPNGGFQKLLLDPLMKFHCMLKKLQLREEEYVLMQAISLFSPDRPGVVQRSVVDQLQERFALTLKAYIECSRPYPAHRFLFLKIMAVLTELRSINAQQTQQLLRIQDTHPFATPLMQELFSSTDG

`Cc1cc(O)c2c(c1)C(=O)c1cc(O)cc(O)c1C2=O`: the Potency in test [1] was 29.9 µM (active); in test [3], 48.6 µM (active); in test [5] it was 26.7 µM (active) and 21.7 µM (active); in test [6], 29.9 µM (active) and 21.7 µM (active). Moreover, the Potency result in test [2], in test [4] and in test [7] was “inactive” throughout.

For the compound `CCCCOCCO`, the Potency entry in test [1], in test [2], in [3], in [4], in test [5] and in test [6] was “inactive” in each case. Also, the Potency result in test [7] was “inactive”.

As to `CC(C)(C)C1CCC(O)CC1` (configuration not stated), the Potency entry in test [1], in [2], in test [3], in test [4], in test [5] and in [6] was “inactive” each time. Also, the Potency result in [7] is “inactive”.

Consider `Clc1ccc(Cl)c(Cl)c1Cl`, for which the Potency entry in test [1], in [2], in test [3], in test [4], in [5] and in test [6] was “inactive” each time. Further, the Potency result in test [7] was “inactive”.

As to `C=CC(=O)OCCCCCCCC(C)C`, the Potency entry in [1], in test [2], in [3], in test [4], in test [5] and in test [6] was “inactive” in each case. Besides, in test [7], the Potency result is “inactive”.

For the compound `C=C(C)C(=O)OCCC[Si](OC)(OC)OC`, the Potency entry in [1], in test [2], in test [3], in test [4] and in [5] was “inactive” throughout. Also, the Potency in test [6] was 60.4 µM (active) and inactive; in test [7], 62.6 µM (active) and inactive.

Consider `Cc1ccc(N)c(S(=O)(=O)O)c1`, for which the Potency entry in test [1], in test [2], in test [3], in test [4], in test [5] and in test [6] was “inactive” each time. Moreover, the Potency entry in [7] was “inactive”.

On to `COC(=O)Nc1nc2ccc(Sc3ccccc3)cc2[nH]1`, for which the Potency entry in test [1], in test [2], in test [5] and in test [7] was “inactive” throughout. Besides, the Potency in test [3] was 30.6 µM (active) and 10.6 µM (active); in [4], 54.5 µM (active); in test [8], 1.26 µM (active).

In the case of `CC(C)(CO)COC(=O)C(C)(C)CO`, the Potency result in [1], in test [2], in test [3], in test [4], in [5] and in test [6] was “inactive” throughout. Also, the Potency entry in test [7] was “inactive”.

Regarding `CN(C)c1ccc(C(=N)c2ccc(N(C)C)cc2)cc1`, the Potency in [1] is 17.8 µM (active) and 23.4 µM (active); in test [2], 2.4 µM (active) and inactive; in [3], 30.3 µM (active) and 18.6 µM (active); in test [5] it was 42.7 µM (active) and 46.7 µM (active); in [6], 2.14 µM (active) and 14.8 µM (active); in [7] it was 125 nM (active) and 76.7 nM (active). In test [4], the Potency entry was “inactive”.

Turning to `CC(C)n1c(/C=C/[C@@H](O)C[C@@H](O)CC(=O)O)c(-c2ccc(F)cc2)c2ccccc21`, the Potency result in test [1], in [3], in test [4], in test [5] and in [7] was “inactive” throughout. Moreover, the Potency in test [2] is 12.2 µM (active); in test [8], 12.6 µM (active).

Regarding `O=c1c(-c2ccc(O)cc2)coc2cc(O)ccc12`, the Potency result in [1], in test [2], in test [3], in test [4], in test [5] and in test [7] was “inactive” throughout. The Potency in test [6] is 30.3 µM (active) and 13.7 µM (active).

With `CCCCC/C=C\C/C=C\CCCCCCCC(=O)OC`, the Potency result in test [1], in [2], in [4] and in [5] was “inactive” each time. Further, the Potency entry in test [3] is “inactive and 61.1 µM (active)”; in test [6] it was 67.8 µM (active) and 61.1 µM (active); in test [7], 35.6 µM (active).

`CCOC(=O)C1OC1c1ccccc1` (configuration not stated): the Potency result in [1], in [2], in test [3], in [4], in test [5] and in test [6] was “inactive” each time. Moreover, in test [7], the Potency entry is “inactive”.

In the case of `CCc1ccc(O)cc1`, the Potency result in test [1], in test [2], in [3], in test [4], in [5] and in test [6] was “inactive” each time. For the same compound, the Potency entry in [7] is “inactive”.

As to `O=C1CCCCC1`, the Potency result in test [1], in [2], in test [3], in test [4], in test [5] and in [6] was “inactive” each time. For the same compound, the Potency result in test [7] is “inactive”.

For `O=C1N=C(O)CN1/N=C/c1ccc(-c2ccc([N+](=O)[O-])cc2)o1`, the Potency is 27.3 µM (active) and 23.7 µM (active) in test [1]; 54.5 µM (active) and 26.6 µM (active) in test [3]; 48.6 µM (active) in test [5]. Also, the Potency entry in [2] and in test [4] was “inactive” throughout. For the same compound, the max activation in [8] was -4.97% (inactive).

For the compound `C/C=C(C)/C=C/C=C(C)C`, the Potency result in test [1], in test [2], in [4], in test [5] and in test [7] was “inactive” each time. Moreover, the Potency in test [6] is 60.4 µM (active) and 27.3 µM (active).

Take `NCc1cccc(CN)c1`: the Potency result in [1], in [2], in test [3], in test [4] and in test [5] was “inactive” each time. The Potency in test [7] was 580 nM (active) and 35.6 µM (active).

Take `CC(=O)[C@@]1(O)CC[C@H]2[C@@H]3CCC4=CC(=O)CC[C@]4(C)[C@H]3CC[C@@]21C`: the Potency result in test [2], in test [3], in test [4] and in [5] was “inactive” in each case.

For the compound `C=C1C2CCC(C2)C1(C)C` (configuration not stated), the Potency result in test [1], in test [2], in test [3], in [4], in [5] and in test [6] was “inactive” throughout. Moreover, the Potency entry in test [7] was “inactive”.

With `CCOC(=O)[C@H](CCc1ccccc1)N[C@@H](C)C(=O)N1Cc2ccccc2C[C@H]1C(=O)O`, the Potency result in test [1], in [2], in [4], in test [5] and in [7] was “inactive” each time. Further, the Potency in test [6] was 30.9 µM (active) and 11.9 µM (active). For the same compound, the max activation in [8] was -0.751% (inactive). The compound was classed as inactive in [9] and in test [10].

`CC(C)(N=C=O)c1cccc(C(C)(C)N=C=O)c1`: the Potency entry in test [1], in test [2], in test [3], in test [4] and in [5] was “inactive” each time. The Potency in test [6] was 10.8 µM (active) and 61.1 µM (active); in [7], 35.3 µM (active).

As to `NC(=O)NNc1ccccc1`, the Potency result in test [1], in test [2], in [3], in test [4] and in [5] was “inactive” in each case. Further, the max activation in test [8] is -0.925% (inactive) and 0.997% (inactive).

As for `CC(C)Cc1ccccc1`, the Potency entry in test [1], in test [2], in test [3], in [4], in [5] and in test [6] was “inactive” in each case. Besides, the Potency entry in test [7] is “inactive”.

For `CC(=O)CCc1ccccc1`, the Potency result in test [1], in test [2], in test [3], in test [4], in test [5] and in [6] was “inactive” throughout. In test [7], the Potency result is “inactive”.
